This note sets out measurements from PubChem BioAssay.

Activity calls are given as the source filed them. How the calls were made is not given here.

The target in the experiment is Pantothenate synthetase (Mycobacterium tuberculosis (strain ATCC 25618 / H37Rv)) (UniProt P9WIL5). As to the kind of experiment: Recombinant Mtb pantothenate synthetase (PanC) inhibitors, coupled enzyme, confirmatory (AID 375).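 Further: 0% = full reaction with vehicle and 100% = no enzyme background.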 The conditions noted are these: coupled enzyme assay; at 10 µM, hits give high values.
Pantothenate synthetase (Mycobacterium tuberculosis (strain ATCC 25618 / H37Rv)), sequence (P9WIL5 whole entry, looked up): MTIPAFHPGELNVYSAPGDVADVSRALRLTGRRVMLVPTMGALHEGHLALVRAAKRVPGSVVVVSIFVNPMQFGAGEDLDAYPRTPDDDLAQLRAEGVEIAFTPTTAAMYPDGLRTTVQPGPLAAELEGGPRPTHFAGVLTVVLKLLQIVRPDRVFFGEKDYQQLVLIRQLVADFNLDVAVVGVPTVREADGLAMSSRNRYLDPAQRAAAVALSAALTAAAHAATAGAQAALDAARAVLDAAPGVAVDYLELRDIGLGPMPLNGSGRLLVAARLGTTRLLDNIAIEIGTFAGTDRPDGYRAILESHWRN
For the molecule `CCc1ccc(N(CC(=O)NC2CCCC2)S(=O)(=O)c2c(C)noc2C)cc1`, the inhibition (in general, how much of the control response was suppressed) was 1% (inactive).

For `COC(=O)c1ccc(-n2nnnc2SCc2nn[nH]n2)cc1`, the inhibition was 0% (inactive).

Take `CCOc1ccccc1CN(Cc1ccco1)S(=O)(=O)c1ccc(-n2cnnn2)c(OC)c1`: the inhibition was 8% (inactive).

On to `O=C(O)CCc1ccc(-c2cccs2)o1`, for which the inhibition is 6% (inactive).

In the case of `CCCCOC(=O)Nc1nc2ccc(OC)cc2s1`, the inhibition was 5% (inactive).

For `OC(CCN1CCCC1)(c1ccccc1)C1CCCCC1` (stereo not given), the inhibition is 1% (inactive).

Take `CCN(CC)CC#CCOC(=O)C(O)(c1ccccc1)C1CCCCC1` (stereo not given): the inhibition is 1% (inactive).

For the molecule `O=C1c2ccccc2CN1CCNS(=O)(=O)c1ccc(Cl)cc1`, the inhibition is 9% (inactive).

In the case of `O=C(c1cccs1)c1cn(CC(=O)N2CCc3ccccc3C2)c2ccccc12`, the inhibition was 2% (inactive).

As to `O=C(CN1CCC(n2nnc3cc(F)ccc32)CC1)Nc1ccc2c(c1)CCC2`, the inhibition was 0% (inactive).

Turning to `COc1ccc2cc(CN(CCO)C(=O)c3ccccc3F)c(=O)[nH]c2c1`, the inhibition is 5% (inactive).

Take `Cc1ccc(S(=O)(=O)NCC2CCC(C(=O)NCCCN3CCOCC3)CC2)cc1` (stereo not given): the inhibition is 0% (inactive).

For the molecule `C/C(N)=C(/C#N)C(=O)CSc1nnc(Nc2cccc(C)c2)s1`, the inhibition is 0% (inactive).

Turning to `COCCn1nnnc1C(C(C)C)N1CCN(C(=O)c2ccco2)CC1` (stereo not given), the inhibition was 0% (inactive).

On to `CCc1c(C)nc2ncnn2c1NCCc1ccc(OC)c(OC)c1`, for which the inhibition was 0% (inactive).

Turning to `Cc1nc2c(=O)oc3ccccc3c2n1-c1ccccc1`, the inhibition is 0% (inactive).

With `O=C(CCCn1c(=S)[nH]c2cc3c(cc2c1=O)OCO3)N1CCN(c2ccccc2F)CC1`, the inhibition was 0% (inactive).

Regarding `CC(NC(=O)COc1ccc(Br)cc1)C(=O)O` (stereo not given), the inhibition was 0% (inactive).

With `CCOC(=O)N1CCC(N(C(=O)Nc2ccc(Cl)c(Cl)c2)C(C)CC)CC1` (stereo not given), the inhibition is 4% (inactive).

Turning to `O=C(NCN1CCCCC1)c1cccnc1`, the inhibition is 0% (inactive).

Turning to `CCN(CC)CCCN1C(=O)C(O)=C(C(=O)c2ccco2)C1c1ccc(C)o1` (stereo not given), the inhibition is 13% (inactive).

In the case of `Cc1nc(NC2=NCN(CC3CCCO3)CN2)nc2ccccc12` (stereo not given), the inhibition was 0% (inactive).

Consider `CCN(CC)C1CCCCC1NS(=O)(=O)c1ccc(Cl)cc1` (stereo not given), for which the inhibition was 0% (inactive).

Consider `Cc1ccccc1CS(=O)(=O)Cc1ccc(C(=O)NCCCN2CCOCC2)o1`, for which the inhibition was 0% (inactive).

With `C[C@]12CC[C@@H]3c4ccc(O)cc4CC[C@H]3[C@@H]1CCC2=O`, the inhibition was 6% (inactive).

With `CC1=C(C#N)C(c2ccoc2)C(C(=O)OCc2ccccc2)=C(N)S1` (stereo not given), the inhibition was 5% (inactive).

Regarding `CCn1c(=O)cc(SCC(=O)N2CCOCC2)c2ccccc21`, the inhibition is 11% (inactive).

In the case of `C[C@]12C=CC(=O)C=C1CC[C@@H]1[C@@H]2[C@@H](O)C[C@@]2(C)[C@H]1CC[C@]2(O)C(=O)COC(=O)CCC(=O)O`, the inhibition was 0% (inactive).

Regarding `O=C1OCCC1Sc1ncnc2sc3c(c12)CCC3` (stereo not given), the inhibition is 0% (inactive).

`Cc1sc(NC(=O)CSc2nc(N)n(CC(=O)c3ccccc3)n2)c(C#N)c1C`: the inhibition was 4% (inactive).

Turning to `O=C(c1ccc(Br)o1)N(c1ccc(Br)cc1)C1C=CS(=O)(=O)C1` (stereo not given), the inhibition was 0% (inactive).

In the case of `CCOC(=O)c1[nH]nc(N)c1NC(=O)c1ccc(Cl)cc1Cl`, the inhibition was 0% (inactive).

On to `CCC(=O)Nc1nn(C)c2nc3c(C)cccc3cc12`, for which the inhibition is 0% (inactive).

With `COCCCn1c(=N)c(C(=O)NCC2CCCO2)cc2c(=O)n3cccc(C)c3nc21` (stereo not given), the inhibition was 0% (inactive).

On to `CCOC(=O)N1CCN(c2c(N3CCN(c4ccccc4OC)CC3)c(=O)c2=O)CC1`, for which the inhibition was 0% (inactive).

As for `COC(=O)c1ccc(CSc2nc3ccccc3c(=O)n2Cc2ccco2)o1`, the inhibition was 6% (inactive).

As to `CCn1c(Cc2ccccc2)nnc1SCC(=O)Nc1nc2ccccc2s1`, the inhibition is 2% (inactive).

In the case of `COc1ccc(C)cc1S(=O)(=O)N(C)CC(=O)Nc1ccc2c(c1)OCO2`, the inhibition was 0% (inactive).

In the case of `O=C(OCCCN1C(=O)c2ccccc2C1=O)c1ccco1`, the inhibition is 2% (inactive).

Take `CCOC(=O)Cn1c(CN2CCN(c3cccc(Cl)c3)CC2)nc2c1c(=O)[nH]c(=O)n2C`: the inhibition was 0% (inactive).
